Six compounds from PubChem BioAssay (EPA / NIEHS) can be followed below.

Active and inactive are the calls of the source. How the source made its calls: active means hit-call score of the fitted dose curve at least 0.9, where 1 is the maximum; inactive means score below 0.9.

The first assay can be described thus: CEETOX_H295R_11DCORT_noMTC: CeeTox H295R High-throughput Steroidogenesis Assay for 11-Deoxycortisol (11DCORT), maximum tolerated concentration (MTC) filtered results only (AID 2283911). The following applies: actives raise or lower the signal. The gist of the method: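 Values carry no filtering for maximum tolerated concentration: medium from forskolin-primed (10 uM, 48 h) H295R cells after 48 h chemical exposure (0.1% DMSO) was MTBE-extracted, and 11-deoxycortisol quantified by reverse-phase HPLC-MS/MS. Fitting was bidirectional against DMSO.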
For the compound `CC(C)c1ccc(O)c(C(C)C)c1`, the result was inactive.
Still for that read-out and setting: the value for `N#Cc1ccc(C(c2ccc(C#N)cc2)n2cncn2)cc1` was “inactive”.
What is called AC50 is the concentration giving half of the maximal activity seen. Turning to `COc1ccc(C(=O)/C(Br)=C\C(=O)O)cc1`, the AC50 is 65.2 µM (active).
Consider `CCCCC1C(=O)N(c2ccccc2)N(c2ccccc2)C1=O`, for which the result was inactive.
The same measure, in the same setting: in the case of `CCCC=C(C=O)CC` it was “inactive”; in that of `N#Cc1ccc(C2CCCc3cncn32)cc1` (configuration not stated), “inactive”.

A short description of the next assay: CEETOX_H295R_OHPREG_noMTC: CeeTox H295R High-throughput Steroidogenesis Assay for OH-Pregnenolone (OHPREG), maximum tolerated concentration (MTC) filtered results only (AID 2283912). Particulars: actives raise or lower the signal. Summed up:
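Steroidogenesis in H295R cells (OECD 456, modified): after 48 h forskolin priming and 48 h chemical treatment, secreted 17alpha-hydroxypregnenolone is measured by HPLC-MS/MS. Activity is fitted in both directions against DMSO; concentrations are not filtered by MTT-based MTC.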
As to `CC(C)c1ccc(O)c(C(C)C)c1`, the compound was classed as inactive.
The same measure, in the same setting: the value for `N#Cc1ccc(C(c2ccc(C#N)cc2)n2cncn2)cc1` was “inactive”.
For `COc1ccc(C(=O)/C(Br)=C\C(=O)O)cc1`, the AC50 was 14.2 µM (active).
As for `CCCCC1C(=O)N(c2ccccc2)N(c2ccccc2)C1=O`, the compound was called inactive.
Still for that read-out and setting: in the case of `CCCC=C(C=O)CC` it was “inactive”.
Turning to `N#Cc1ccc(C2CCCc3cncn32)cc1` (configuration not stated), the compound was classed as inactive.

The next assay is described as follows: CEETOX_H295R_OHPROG_noMTC: CeeTox H295R High-throughput Steroidogenesis Assay for OH-Progesterone (OHPROG), maximum tolerated concentration (MTC) filtered results only (AID 2283914). Particulars: actives raise or lower the signal. The gist of the method: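 Forskolin 10 uM, 48 h prestim → test cmpd in DMSO (0.1% final), 48 h → medium MTBE extraction → LC-MS/MS quant of 17alpha-OH-progesterone. Bidirectional fit vs DMSO; no MTT-based MTC filtering.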
Turning to `CC(C)c1ccc(O)c(C(C)C)c1`, the call was inactive.
The same measure, in the same setting: the value for `N#Cc1ccc(C(c2ccc(C#N)cc2)n2cncn2)cc1` was “inactive”.
As for `COc1ccc(C(=O)/C(Br)=C\C(=O)O)cc1`, the AC50 was 58.3 µM (active).
With `CCCC=C(C=O)CC`, the compound was classed as inactive.
Consider `N#Cc1ccc(C2CCCc3cncn32)cc1` (configuration not stated), for which the AC50 was 2.31 µM (active).
